# Compound activity as filed in PubChem BioAssay.
# KB-3-1 tox: qHTS assay for MDR1-selective chemotherapeutics: Primary screen using the parental adenocarcinoma cell KB-3-1. KB-3-1 viability, CellTiter-Glo ATP luminescence, 72 h. Potency, µM (series often up to 46.1 µM), most hits filed as cytotoxic. 1.4% of 400,000 active; further: on the % scale 0 is the no-effect control and ±100 the full control effect; nearly all actives have a fitted effect of over 60% in size
#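 Here the drug-naive KB-3-1 line serves as comparator for MDR sub-line selectivity; cells received compound titrations, 72 h at 37 °C, then CellTiter-Glo readout.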
# SW480 rereplic: A quantitative high throughput screen for small molecules that induce DNA re-replication in SW480 colon adenocarcinoma cells | SW480 DNA re-replication, Hoechst DNA content imaging, 48 h | Potency, µM (doses to about 46.1 µM), for inactives: at the highest dose re-replication activation, actives largely listed as activators | 1.8% of 340,000 active | AID 624297, 2012; further: % of control where 0% means no effect; nearly all actives have a fitted effect of over 55% in size
#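 250 cells/well; 23 nL cpd via pin tool; 48 hr, 37 C, 5% CO2; Hoechst 40 min; imager read of total nuclear intensity, ex 405/em 500-530 nm.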
# MCF10A rereplic: A quantitative high throughput screen for small molecules that induce DNA re-replication in MCF 10a normal breast cells | 2.9% of 350,000 active | MCF 10A DNA re-replication, Hoechst nuclear intensity, 48 h | Potency, µM (highest dose often 46.1 µM), for inactives: at the top dose activity, positive = re-replication, hits mostly activators; further: % of control where 0% means no effect; nearly all actives have a fitted effect of over 50% in size
# HT1080NT lethal: qHTS for induction of synthetic lethality in tumor cells producing 2HG: qHTS for the HT-1080-NT fibrosarcoma cell line; Potency, µM (titrated, usually from 46.1 µM), for inactives: top-dose activity, negative = less viability, usual class: cytotoxic; HT-1080-NT fibrosarcoma viability, CellTiter-Glo ATP luminescence, 48 h; 1.6% of 360,000 active;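 further: NT is the 2HG producing partner of a matched IDH1 knockdown line; 0% = DMSO-treated cells and -100% = media-only wells without cells; nearly all actives have a fitted effect of over 55% in size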
#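 Read-out is CellTiter-Glo luminescence after 10 minutes at room temperature, following 48 hours' compound treatment of HT-1080-NT cells (750 cells/well, RPMI, 5% FBS, 37 degrees C).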
# HT1080 IDH1KD tx: qHTS for induction of synthetic lethality in tumor cells producing 2HG: qHTS for the HT-1080-IDH1KD cell line | AID 686971, 2013 | HT-1080 IDH1 knockdown viability, ATP luminescence, 48 h | 2% of 360,000 active | Potency, µM (titrated, usually from 46.1 µM), for inactives: at the top dose activity, negative = toxicity, usual class: cytotoxic;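 further: 0% = DMSO wells and -100% = cell-free medium wells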
#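 Luminescent ATP read-out (CellTiter-Glo, 10 min at room temperature) after 48 h compound exposure at 37 °C gave viability of IDH1-knockdown HT-1080 cells. Activity was normalised to DMSO and cell-free wells, then fitted as concentration-response curves.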
# KB-V1 cytotox: qHTS assay for MDR1-selective chemotherapeutics: Primary screen using the drug-selected MDR subline cells KB-V1 | KB-V1 MDR cells viability, CellTiter-Glo, 72 h | Potency, µM (top dose mostly 46.1 µM), usual class: cytotoxic | AID 1347076, 2019 | 3.4% of 400,000 active; further: on the % scale 0 is the no-effect control and ±100 the full control effect; nearly all actives have a fitted effect of over 60% in size
#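 Following 72 h at 37 degrees C with compound, KB-V1 cell viability was read by CellTiter-Glo luminescence, medium being phenol-red-free DMEM plus 10% FBS; concentration-response parameters came from normalized, curve-fitted qHTS data.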
# Numbers without * were called inactive; i = inactive; ? = inconclusive; / = no result shown; ! = not active in a repeat; [ ] = another dose, or the depositor's remark. Sampled rows, rich in hits. Any-hit rate of the full collection: about 8%. The call rests on the fitted dose curve; in most records, active means well fitted curve in the direction sought with a large enough effect; inconclusive means small, poorly fitted or top-dose-only effect, or another doubt; inactive means no such curve, though single readings can be large; an effect the other way counts as inactive or inconclusive. Potency means the concentration at half of the fitted maximal effect.
SMILES,KB-3-1 tox,SW480 rereplic,MCF10A rereplic,HT1080NT lethal,HT1080 IDH1KD tx,KB-V1 cytotox
COc1cc([N+](=O)[O-])ccc1NC(=O)c1nc2ccccc2n(C)c1=O,i,/,/,/,/,?
CCc1cccc(N2C(=O)CS(=O)(=O)C23C(=O)N(Cc2ccc(F)cc2)c2ccc(C)cc23)c1 (configuration not stated),i,/,/,/,/,i
COc1nn(-c2ccccc2)c(=O)c(Cl)c1Cl,?,2.9µM*,3.7µM*,12µM*,13µM*,i
CN(C)CCNc1nc(-c2ccco2)c2c(c1C#N)CC(C)(C)OC2,i,19%,11%,-13%,-9%,i
CCN(Cc1ccccc1)C(c1cc2cc(C)cc(C)c2[nH]c1=O)c1nnnn1CCOC (configuration not stated),i,5%,1%,-8%,-12%,i
CCOC(=O)C1=C(O)/C(=C/c2cc(OC)c(O)c(OC)c2)SC1=Nc1ccc(OC)cc1,i,?,16µM*,-4%,-2%,i
Cc1nc2c(-c3ccccc3)c[nH]n2c(=O)c1Cc1ccccc1,12µM*,17%,?,7%,-4%,?
O=C(NCc1ccccc1)C(c1ccco1)N(C(=O)c1ccccn1)c1ccc(F)cc1 (configuration not stated),i,2%,-1%,1%,7%,i
COC(=O)c1cc(OC)c(OC)cc1NC(=O)Cn1nnc(-c2ccccc2Cl)n1,i,15µM*,17%,14%[9.24 µM],4%,?
O=C1N(c2ccc(Cl)cc2)C(c2ccccc2)N2CCCN12 (configuration not stated),i,-4%,8%,-5%,1%,i
Cc1ccc2[nH]c(=O)c(CN(Cc3ccccc3)C(=S)NCCCN(C)C)cc2c1,i,?,?,18µM*,16µM*,i
CN(C)CCNc1ncnc2c1cnn2-c1ccc(Cl)cc1,?,?,-4%,21µM*,?,?
Cn1c(N)c(C(=O)COC(=O)CCc2nc3ccccc3s2)c(=O)n(C)c1=O,i,1%,-52%,-4%,-11%,i
CN(C)C(=S)NC(C)(C)C,i,-52%,-2%,26%,19%,i
Cc1cccc(C#CC2=CC(=O)CC(C)(C)C2)c1,i,/,/,16%,0%,i
CCOC(=O)N1CCN(S(=O)(=O)c2ccc(C(=O)N(CCCN(C)C)c3nc4ccc(CC)cc4s3)cc2)CC1,i,?,10%,?,16µM*,i
CCN(CC)c1ccc(C(=O)OCC(=O)NC(C)(C)C)cc1,i,-5%,?,-22%,0%,?
CCCOc1ccc(C(=O)NNC(=S)NC(C)=O)cc1,16µM*,?,?,7.1µM*,7.1µM*,i
CCOc1ccccc1N(CC(=O)Nc1ccc(S(=O)(=O)N2CCOCC2)cc1)S(C)(=O)=O,i,-1%,-1%,11%,7%,i
COc1ccc(-c2csc(N(CCCN(C)C)C(=O)c3ccccc3C)n2)cc1,i,?,0%,?,?,i
Cc1cccc(/C=N/NC(=O)c2ccc(NC(=O)c3ccc(Cl)cc3)cc2)n1,?,0%,7%,18µM*,18µM*,i
O=Cc1cn(-c2ccccc2)nc1-c1ccc(F)cc1,i,-2%,1%,2%,5%,i
N#CC1=C2SCC(O)(c3ccccc3)N2C(=O)CC1c1cccs1 (configuration not stated),0.73µM*,7.3µM*,1.3µM*,0.63µM*,0.35µM*,0.58µM*
S=C(Nc1ccc2c(c1)OCCO2)Nc1ccc2c(c1)OCO2,i,-5%,1%,5%,3%,i
O=C(Nc1ccc(Cl)cn1)C1CCN(c2ncnc3c2nc2n3CCCCC2)CC1,?,?,?,?,?,21µM*
SMILES,KB-3-1 tox,SW480 rereplic,MCF10A rereplic,HT1080NT lethal,HT1080 IDH1KD tx,KB-V1 cytotox
CC(CNS(=O)(=O)c1ccccc1)(c1ccccc1)N1CCCCC1 (configuration not stated),i,2.6µM*,-1%,0%,9%,?
CCCCCn1c(=NC(=O)c2ccco2)c(C(=O)OCC)cc2c(=O)n3ccccc3nc21,i,?,?,8%,5%,5.2µM*!
CC1CCCC(NC(=O)Cn2cc(C(F)(F)F)cc(Cl)c2=O)C1C (configuration not stated),i,-9%,-1%,2%,14%,i
O=C(O)c1ccc(NC(=S)NC(=O)c2cccc(COc3ccccc3)c2)cc1,i,-20%,-1%,-3%,-8%,i
O=[N+]([O-])c1ccc2[nH]c(=S)sc2c1,?,-1%,?,?,-19%,12µM*
COc1nc(OC)nc(Oc2ccc(Cl)cc2[N+](=O)[O-])n1,i,-5%,2%,7%,-4%,i
CC1CCCCN1C(=O)CSc1nc(-c2ccccc2)no1 (configuration not stated),i,/,/,/,/,i
CC(C)n1c(=N)c(C(=O)NC2CCCCC2)cc2c(=O)n3ccccc3nc21,i,/,/,/,/,?
Cn1ncc(Cl)c1C(=O)N1CCN(c2cccc(Cl)c2)CC1,?,9%,13%,3%,5%,?
Cn1nnc2c[n+](CC(=O)c3ccc(Cl)cc3)cc(Br)c21,?,?,?,?,?,i
O=S(=O)(NCC(c1ccccc1)N1CCC(O)CC1)c1ccc(Cl)cc1 (configuration not stated),i,-6%,-2%,2%,1%,i
CCOc1ccc2nc(NCCNC(=O)Nc3cccc(C)c3)c(C#N)cc2c1,?,9.2µM*,?,?,?,?
c1ccc2c(Nc3nc(-c4ccncc4)nc4ccccc34)cccc2c1,i,29µM*,23µM*,?,?,i
